Most compounds without a hit are left out; they make up all but 11% or so of the library.
IMPase Li inh: IMPase inhibition in cells with lithium potentiation; CHO-M1 cells, IP1 TR-FRET (IP-One), carbachol + lithium; Potency, µM (doses to about 59.4 µM), for inactives: at the highest dose activity, negative = IMPase inhibition, most hits filed as inhibitors; 210,000 compounds, 0.35% hits; AID 1457; active = well fitted inhibition curve with a large enough effect; inconclusive = small, poorly fitted or top-dose-only effect; inactive = no such curve, though single readings can be large or run the other way;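 also: IP1 builds up when IMPase is blocked and the TR-FRET signal falls; potency is read from the fitted curve at half-maximal effect; plate controls were basal vehicle for no effect and high inhibitor control for full effect; nearly all actives have a fitted effect of over 50% in size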
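Test compounds were applied to CHO-M1 cells previously cultured for 16–30 h at 2000 per well. A small lithium amount accompanied them; after 30 min at 37C, IP1 was quantified by TR-FRET.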
HPGD inh: inhibitors of human 15-hydroxyprostaglandin dehydrogenase (HPGD) | purified HPGD, NADH fluorescence kinetic, PGE2 substrate | Potency, µM, for the others: at the highest dose activity change, negative = inhibition, actives largely listed as inhibitors | 150,000 compounds, 4.3% hits | P15428 | AID 894; also: potency is read from the fitted curve at half-maximal effect
Target sequence (P15428 whole entry, looked up): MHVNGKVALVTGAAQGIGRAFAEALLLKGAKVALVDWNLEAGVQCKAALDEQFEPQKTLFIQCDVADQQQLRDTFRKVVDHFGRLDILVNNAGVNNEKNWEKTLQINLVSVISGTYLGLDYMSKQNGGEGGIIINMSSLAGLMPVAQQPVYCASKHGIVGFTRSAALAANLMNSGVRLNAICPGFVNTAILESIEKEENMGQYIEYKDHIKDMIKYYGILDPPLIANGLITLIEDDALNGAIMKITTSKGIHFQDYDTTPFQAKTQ
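20 nM HPGD preincubated 15 min at room temperature with compound in 50 mM Tris-HCl pH 8, 0.01% Tween 20. Started with 1 mM NAD+ and 30 uM prostaglandin E2; NADH fluorescence (360/450 nm) read 5 times over 30-s intervals, last minus first.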
ALDH1A1 inh: blocks purified human ALDH1A1 activity; P00352; 220,000 compounds, 7.3% hits; AID 1030; Potency, µM (series often up to 75.3 µM), for inactives: at the highest dose activity, negative = inhibition, most hits filed as inhibitors; Purified ALDH1A1, NADH fluorescence, propionaldehyde substrate;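 also: potency is read from the fitted curve at half-maximal effect; plate controls were no enzyme wells and a reference inhibitor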
PNC inhibitor: inhibitors of perinucleolar compartment assembly; activity change (PNC), negative = inhibition, % at 10 µM; AID 2417; 140,000 compounds, 3.1% hits; PC3M PTB-GFP, PNC prevalence imaging, 16 h; stronger effect = lower value;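 active = readout at or below -70, meaning at least 70% loss of cells showing the perinucleolar compartment, a nuclear body marking cancer cells; inconclusive = readout between -30 and a set limit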;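 also: plate controls were DMSO wells for no effect and camptothecin positive control wells for full effect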
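Compounds are pinned in duplicate onto adhered PC3M cells stably expressing GFP-tagged PTB and incubated 16 h at 37 C. Cells are then fixed, nuclei stained with Hoechst, and PNC-positive cells counted.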
IMPase inh: cell-permeable inhibitors of inositol monophosphatase (IMPase). inhibition (IP1 accumulation), % at 46.1 µM. 120,000 tested, under 10 active. P97697. AID 901. CHO-M1 cells, IP1 accumulation, HTRF TR-FRET ratio; active = well fitted curve in the direction sought with a large enough effect in the signal ratio, not every such curve was filed as active; inconclusive = small, poorly fitted or top-dose-only effect, or a change in a side signal; inactive = no such curve, though single readings can be large or run the other way; the % refers to the signal ratio;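 also: cells stimulated with carbachol in lithium chloride buffer; plate controls were DMSO basal wells for no effect and reference inhibitor wells for full effect; higher means more IMPase inhibition seen as more IP1 and lower FRET ratio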
Target sequence (P97697 whole entry, looked up): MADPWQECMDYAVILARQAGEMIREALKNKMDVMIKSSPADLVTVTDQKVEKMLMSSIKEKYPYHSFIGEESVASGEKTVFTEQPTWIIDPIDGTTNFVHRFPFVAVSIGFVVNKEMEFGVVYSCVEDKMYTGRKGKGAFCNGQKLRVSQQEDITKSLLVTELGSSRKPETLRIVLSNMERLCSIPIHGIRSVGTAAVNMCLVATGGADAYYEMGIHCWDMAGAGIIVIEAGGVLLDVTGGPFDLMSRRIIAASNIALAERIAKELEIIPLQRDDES
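Cellular IMPase inhibition is scored as a rise in cytosolic IP1, detected by competitive TR-FRET between d2-labelled IP1 and a europium anti-IP1 antibody. M1-expressing CHO cells were stimulated with carbachol for 30 min at 37C, with lithium (50 mM LiCl) present in the buffer.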
* marks the source's active call; other numbers are inactive results; ! = not confirmed by another sample; [ ] = dose if it differs, or a comment. Unless noted, calls follow the shape of the dose curve; as a rule, active = well fitted inhibition curve with a large enough effect (not every such curve was filed as active); inconclusive = small, poorly fitted or top-dose-only effect, or another doubt; inactive = no such curve, though single readings can be large or run the other way. Unless noted, % is scaled to controls: 0 for no effect and ±100 for the full control effect.

Screening CC(=O)CCc1ccccc1 returned IMPase Li inh -7.7%, HPGD inh -11.5% and ALDH1A1 inh 25.1µM*.
For CCNC(=O)[C@H]1O[C@@H](n2cnc3c(N)ncnc32)[C@H](O)[C@H]1O the results were IMPase Li inh 8.8%, HPGD inh -13.5% and ALDH1A1 inh 6.9%.
C/C=C/C/C=C/CCC(=O)[C@H]1O[C@H]1C(N)=O was read as IMPase Li inh -0.4% and ALDH1A1 inh inconclusive.
For CC(C)(C)c1cc(C=C(C#N)C#N)cc(C(C)(C)C)c1O the results were IMPase Li inh 27.1%, HPGD inh inconclusive, ALDH1A1 inh 8.91µM*! and IMPase inh 21.3.
CC12CC(c3ccccc3O1)C(C(=O)OCc1ccccc1)C(=O)N2 (configuration not stated) was read as IMPase Li inh 10.8%, HPGD inh -6.4%, ALDH1A1 inh 0.6%, PNC inhibitor -118.9* and IMPase inh 15.1.
Screening O=C1NC(=O)C(=CN2CCc3ccccc32)C(=O)N1 returned IMPase Li inh -4.0%, HPGD inh -19.8%, ALDH1A1 inh 11.2µM* and PNC inhibitor 103.6.
CCc1ccc(/C=C(/C#N)C(N)=S)cc1 was read as IMPase Li inh -12.8%, HPGD inh 31.6µM*, ALDH1A1 inh 31.6µM* and PNC inhibitor 42.0.
`CCCN1CCC[C@H](c2cccc(C#N)c2)C1` gave IMPase inh 11.5.
`CCOC(=O)C(NC(C)=O)C(OC(C)=O)c1cccc(N(CCCl)CCCl)c1` (configuration not stated) gave IMPase Li inh 16.8%, HPGD inh -0.3%, ALDH1A1 inh 5.6%, PNC inhibitor -118.9* and IMPase inh 5.1.
For N#CC(c1ccc(O)cc1)N1CCCCC1 (configuration not stated) the results were IMPase Li inh 26.2%[38.3 µM], HPGD inh -17.0%, ALDH1A1 inh 4.47µM*, PNC inhibitor 64.0 and IMPase inh 0.6.
Screening N#C/C(=C\c1ccc(O)cc1)C(=O)O returned IMPase Li inh 12.2%, HPGD inh inconclusive and ALDH1A1 inh inconclusive.
`O=C(O)Cc1ccc([N+](=O)[O-])cc1[N+](=O)[O-]` gave IMPase Li inh -4.9%, HPGD inh -2.9% and ALDH1A1 inh -5.7%[13.5 µM].
CCCCCC[C@H]1C(=O)O[C@H](C)[C@H](NC(=O)c2cccc(NC=O)c2O)C(=O)O[C@@H](C)[C@H]1OC(=O)CC(C)C was read as IMPase Li inh 1.0%, HPGD inh inconclusive, ALDH1A1 inh -14.1%[20.9 µM] and IMPase inh 0.2[20.6 µM].
Screening COC(=O)[C@H](N)CCCN=C(N)N[N+](=O)[O-] returned IMPase inh 5.7.
C[C@@H]1CC[C@@]2(OC1)O[C@H]1[C@@H](O)[C@H]3[C@@H]4CC[C@H]5C[C@@H](O[C@@H]6O[C@H](CO)[C@H](O[C@@H]7O[C@H](CO)[C@@H](O)[C@H](O[C@@H]8OC[C@@H](O)[C@H](O)[C@H]8O)[C@H]7O[C@@H]7O[C@H](CO)[C@@H](O)[C@H](O[C@@H]8O[C@H](CO)[C@@H](O)[C@H](O)[C@H]8O)[C@H]7O)[C@H](O)[C@H]6O)[C@H](O)C[C@]5(C)[C@H]4CC[C@]3(C)[C@H]1[C@@H]2C was read as IMPase Li inh 25.5%, HPGD inh -4.6% and ALDH1A1 inh 20µM*.
For CC(C)N[C@@H](C)Cc1ccc(I)cc1 the results were IMPase inh 11.3.
Screening CC(C)c1ccc(N2C(=O)NC(=O)/C(=C/C=C/c3ccco3)C2=O)cc1 returned IMPase Li inh 13.2%, HPGD inh 3.16µM*, ALDH1A1 inh -9.0% and PNC inhibitor 19.2.
For N#C/C(=C\c1cccc(O)c1)C(=O)O the results were IMPase Li inh 2.3%, HPGD inh -29.6% and ALDH1A1 inh -8.6%.
Screening COC(=O)c1ccccc1N=Cc1c(O)[nH]c(=S)[nH]c1=O returned IMPase Li inh 11.2µM* and ALDH1A1 inh -8.4%.
`CCCCCCCCCc1ccc(O)cc1` gave IMPase Li inh 3.7%, HPGD inh -4.7% and ALDH1A1 inh 100µM*.
`CC(=O)NC(Cc1ccc(N(CCCl)CCCl)cc1)C(=O)O` (configuration not stated) gave IMPase Li inh 2.6%, HPGD inh -12.2%, ALDH1A1 inh 2.9%, PNC inhibitor 212.5 and IMPase inh -5.2.
`Cc1c(C=O)c2ccccc2n1Cc1cccc(F)c1` gave IMPase Li inh 5.5%, HPGD inh -11.4%, ALDH1A1 inh -12.0% and PNC inhibitor inconclusive.
Screening COCc1cc(C)c(C#N)c(=S)[nH]1 returned IMPase Li inh -9.5%[38.3 µM], HPGD inh inconclusive, ALDH1A1 inh inconclusive, PNC inhibitor 9.2 and IMPase inh -4.2.
Screening CC([C@H](O)c1ccccc1)N(C)C (some centres not stated) returned IMPase Li inh -3.4%, HPGD inh -1.1% and ALDH1A1 inh 20µM*.
For C=C(C)[C@]12C[C@@H](C)[C@@]34OC(Cc5ccccc5)(O[C@@H]1[C@@H]3C=C(COC(=O)Cc1cc(I)c(O)c(OC)c1)C[C@]1(O)C(=O)C(C)=C[C@@H]41)O2 the results were IMPase Li inh 12.5%, HPGD inh -12.5% and ALDH1A1 inh -0.9%.
N#CC(C#N)=Cc1ccc(N2CCCC2)cc1 was read as IMPase Li inh -3.9% and ALDH1A1 inh 10µM*.
Cc1cc(/C=C2\C(=O)NC(=O)N(c3ccc(Cl)cc3)C2=O)c(C)n1C was read as IMPase Li inh -6.8% and ALDH1A1 inh -7.3%.
`CN1C(=O)NC(c2cccc(O)c2)C(C(=O)c2cccs2)C1(O)C(F)(F)F` (configuration not stated) gave IMPase Li inh 3.6%[38.3 µM], HPGD inh -6.7%, ALDH1A1 inh 0.794µM*, PNC inhibitor 2.0 and IMPase inh 1.6.
For CSc1ncc(/C=C2/C(=O)NC(=O)N(c3ccc(C)cc3)C2=O)cn1 the results were IMPase Li inh 1.8% and ALDH1A1 inh inconclusive.
`Cc1ccc(S(=O)ON2CCC(C(=O)O)(c3ccccc3)CC2)cc1` (configuration not stated) gave IMPase Li inh -6.1%, HPGD inh -9.4% and ALDH1A1 inh 15.0%[13.5 µM].
Screening N/C(=N\N=C/c1ccc(-c2ccc(O)c(C(=O)O)c2)o1)N[N+](=O)[O-] returned IMPase Li inh 19.7%[38.3 µM], HPGD inh 7.08µM*, ALDH1A1 inh inconclusive, PNC inhibitor -24.5 and IMPase inh 13.5.
CCSC(=O)Cl was read as IMPase Li inh -4.8%, HPGD inh -9.1% and ALDH1A1 inh inconclusive.
